Data on 15 compounds can be found in PubChem BioAssay.

Activity calls are given as the source filed them.

One assay deals with Albumin (Bos taurus) (UniProt P02769). In words: bovine serum albumin binders on microarray, profiling panel, artefact control for SMM control protein annotation, biochemical, small-molecule microarray, Alexa647 label, 635/667 nm fluorescence (AID 1118).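 Note: score merges 667 nm emission intensity and signal-to-noise per printed compound spot.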 To be noted: BSA-A647 binding, fluorescence 635 nm, higher = more signal.
Chain of Albumin (Bos taurus) (P02769 whole entry, looked up): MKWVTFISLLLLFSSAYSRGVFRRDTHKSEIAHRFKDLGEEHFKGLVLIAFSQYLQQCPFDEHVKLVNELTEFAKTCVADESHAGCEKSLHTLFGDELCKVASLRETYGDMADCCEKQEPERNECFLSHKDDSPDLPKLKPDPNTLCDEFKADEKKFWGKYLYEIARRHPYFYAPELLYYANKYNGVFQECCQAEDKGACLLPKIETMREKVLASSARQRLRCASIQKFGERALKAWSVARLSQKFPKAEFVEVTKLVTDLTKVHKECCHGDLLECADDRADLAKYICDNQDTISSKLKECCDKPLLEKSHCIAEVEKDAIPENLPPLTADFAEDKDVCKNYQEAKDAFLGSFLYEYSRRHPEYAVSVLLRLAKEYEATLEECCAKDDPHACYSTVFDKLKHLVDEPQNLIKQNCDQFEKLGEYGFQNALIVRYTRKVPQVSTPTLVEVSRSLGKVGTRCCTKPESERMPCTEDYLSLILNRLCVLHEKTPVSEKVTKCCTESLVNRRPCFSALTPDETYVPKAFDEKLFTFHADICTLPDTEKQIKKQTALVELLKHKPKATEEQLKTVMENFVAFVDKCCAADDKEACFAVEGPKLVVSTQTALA
Assay [1] can be described thus: small-molecule microarray binders of probe aXIP, primary screen, biochemical, NeuroSMM set, 635/667 nm fluorescence (AID 1119).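 Note: probe is the protein aXip251-270 applied at 1 µg/mL to compound-printed slides; binding of probe to printed compounds measured as 667 nm fluorescence plus signal to noise.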 To be noted: higher = more signal, called active from +8 up or from −8 down.
The nature of assay [2]: small-molecule binders of probe aNOTCH3, primary screen, biochemical, small-molecule microarray, 635/667 nm fluorescence (AID 1120).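 Note: probe is a biotin-tagged antibody raised against NOTCH3 rather than NOTCH3 protein; score merges spot fluorescence near 667 nm with spot signal to noise.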 To be noted: higher = more signal.
A short description of assay [3]: small-molecule binders of probe aNOTCH2, primary screen, biochemical, small-molecule microarray, 635/667 nm fluorescence (AID 1121).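 Note: score merges feature fluorescence read at 667 nm with its signal to noise.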 To be noted: higher = more signal.
Assay [4] deals with Carbonic anhydrase 2 (Homo sapiens) (UniProt P00918). Nature of the assay: CAII small-molecule binders, profiling panel, biochemical, small-molecule microarray, Alexa647-labelled CAII (AID 1122). To be noted: CAII-A647 binding fluorescence, higher = more signal.
Assay [5] in a line: COS7 lysate on small-molecule microarray, probe aHis, 635 nm (AID 1123).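 Note: z-score combines 667nm fluorescence intensity with signal-to-noise per printed compound spot.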 To be noted: COS7 cell lysate, fluorescence, higher = more signal.
Assay [6] can be described thus: compound binding in COS7 lysate, probe aLAP1, primary screen, cell lysate, small-molecule microarray (AID 1124).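 Note: lysate comes from COS7 cells expressing LAP1 and is applied at 0.3 µg/mL; score merges spot fluorescence near 667 nm with signal-to-noise over triplicate slides.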 To be noted: probe aLAP1, fluorescence, higher = more signal.
The next assay relates to Sam68 (KHDRBS1). Nature of the assay: Sam68 small-molecule binders, primary screen, biochemical, small-molecule microarray, 635 nm fluorescence (AID 1125).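 Note: score merges 667 nm channel intensity with signal to noise over triplicate slides.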 To be noted: small-molecule microarray binding, higher = more signal.
Assay [7] deals with Chordin-like protein 2 (CHRDL2). In words: CHRDL2 small-molecule binders, primary screen, biochemical, small-molecule microarray, 635 nm fluorescence (AID 1126).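 Note: printed compound slides probed with Chrdl2 protein at 4 µg/mL for 1 h at 4 C; score merges 667 nm emission intensity with signal to noise over three replicate slides.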 To be noted: small-molecule microarray binding, fluorescence 635 nm; higher = more signal.
Assay [8] concerns the target Concanavalin-A (Canavalia ensiformis) (UniProt P02866). Nature of the assay: ConA small-molecule binders, primary screen, artefact control for SMM control protein annotation, biochemical, small-molecule microarray, Alexa647 label, 635 nm (AID 1127).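 Note: z combines 667 nm emission intensity with signal-to-noise across three replicate slides.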 To be noted: ConA-A647 binding fluorescence, higher = more signal.

Chain of Concanavalin-A (Canavalia ensiformis) (P02866 whole entry, looked up): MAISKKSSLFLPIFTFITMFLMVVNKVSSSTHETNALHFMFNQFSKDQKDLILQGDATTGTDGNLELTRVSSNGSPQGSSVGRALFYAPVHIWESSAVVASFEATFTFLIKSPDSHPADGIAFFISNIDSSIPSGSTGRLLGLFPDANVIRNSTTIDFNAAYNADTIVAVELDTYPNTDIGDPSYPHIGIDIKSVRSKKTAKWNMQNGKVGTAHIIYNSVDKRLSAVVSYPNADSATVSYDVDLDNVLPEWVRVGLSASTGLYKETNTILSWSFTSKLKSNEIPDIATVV

As to `CCCCCCc1nc(-c2ccc(-c3ccc(Cl)c(Cl)c3)o2)cc2c1[Si](C(C)C)(C(C)C)OC2`, the composite z-score with Albumin (Bos taurus) was 0.521; in assay [2], -0.261; in [3], -0.156; in assay [4], -0.216; in assay [5] it was 0.445; in [6], -0.389. The figures for the composite z-score (in the assay on Sam68 (KHDRBS1); in [7]; in assay [8]) were -0.248, -0.834 and -0.48, respectively. The composite Z-score in assay [1] is -0.935 (inactive).
For `O=C1C2C=CC(C(O)c3ccc([N+](=O)[O-])cc3)N(Nc3ccccc3F)C2C(=O)N1c1ccccc1` (stereo not given), the composite z-score with Albumin (Bos taurus) is 1.04; in [2], -0.124; in assay [3], 0.0323; in [4] it was 0.703; in [5] it was -0.309; in assay [6] it was 1.06. The composite z-score was 0.808 in the assay on Sam68 (KHDRBS1), -0.445 in assay [7] and 0.886 in [8]. Also, in assay [1], the composite Z-score was 0.0431 (inactive).
As to `COC(=O)[C@@]1(Cc2ccccc2)[C@H]2c3cc(C(=O)N4CCCC4)n(Cc4ccc(OC)c(OC)c4)c3C[C@H]2CN1C(=O)c1ccccc1`, the composite z-score stood at 0.909 with Albumin (Bos taurus); 1.11 in assay [2]; 0.204 in assay [3]; 0.853 in assay [4]; 3.22 in assay [5]; 0.382 in assay [6]. Further, the composite z-score in the assay on Sam68 (KHDRBS1) was 1.04; in [7], -1.05; in [8], 0.827. In addition, the composite Z-score in assay [1] was 0.651 (inactive).
Take `C=CCC(OC(C)=O)[C@@H]1[C@@H](N(Cc2ccc(-c3ccccc3)cc2)C(=O)c2cccc3ccccc23)c2cc(OCCCO)ccc2N1C(=O)Cc1ccc(OC)cc1` (stereo not given in full): the composite z-score with Albumin (Bos taurus) is -0.276; in assay [2] it was 0.222; in assay [3], 0.0092; in assay [4], -0.208; in assay [5] it was -0.212; in [6], -0.338. Further, the composite z-score with Sam68 (KHDRBS1) is -0.205; in assay [7] it was 0.475; in [8], -0.0975. Moreover, in [1], the composite Z-score was -0.064 (inactive).
Take `C=CCOC(=O)[C@H]1[C@@H]2C(=O)O[C@@H](c3ccccc3)[C@@H](c3ccccc3)N2[C@@H](c2ccc(OCCOC(=O)[C@H]3C[C@H]4C(=O)N[C@@H](CC(C)C)C(=O)N4[C@H]3c3ccc(O)cc3)cc2)[C@]12C(=O)Nc1ccccc12`: the composite z-score in the assay with Albumin (Bos taurus) was -1.5; in [2] it was 0.0695; in [3], -0.0666; in assay [4], 0.368; in assay [5], 1.74; in assay [6] it was 0.878. Besides, the composite z-score in the assay with Sam68 (KHDRBS1) was 1.31; in assay [7], 1.26; in assay [8], 1.06. The composite Z-score in assay [1] was 0.0398 (inactive).
As for `COc1ccc([Si](C)(C)[C@@H]2[C@@H](CC(=O)N3CCC[C@H]3CO)O[C@]3(C(=O)N(Cc4cccc(N5CCCCC5=O)c4)c4ccccc43)[C@H]2C)cc1`, the composite z-score was -0.101 with Albumin (Bos taurus); -0.0098 in assay [2]; -0.127 in assay [3]; 0.583 in assay [4]; 1.97 in assay [5]; 0.433 in assay [6]. Also, the values for the composite z-score (in the assay on Sam68 (KHDRBS1); in assay [7]; in [8]) were 1.07, 0.781 and 1.11, respectively. Moreover, the composite Z-score in [1] was 1.39 (inactive).
Regarding `CCCCCC1=C2CNC(CC(C)C)(C(=O)OC)C=C2C(C)C1=O` (stereo not given), the composite z-score in the assay with Albumin (Bos taurus) worked out at 0.624; in assay [2] it was 0.376; in assay [3] it was 0.0453; in assay [4] it was 0.495; in [5], 1.9; in assay [6], 0.602. The values for the composite z-score (in the assay with Sam68 (KHDRBS1); in assay [7]; in assay [8]) were 1.18, -0.861 and 0.232, respectively. Further, the composite Z-score in assay [1] is -0.378 (inactive).
With `C=CCNC(=O)[C@@H]1[C@H]2C(=O)O[C@H](c3ccccc3)[C@H](c3ccccc3)N2[C@H](c2ccc(OCCO)cc2)[C@@]12C(=O)Nc1ccc(C#CC3(O)CCCCCC3)cc12`, the composite z-score in the assay with Albumin (Bos taurus) is 0.692; in [2] it was 0.13; in [3] it was -0.11; in assay [4], 0.42; in assay [5], 1.86; in assay [6] it was 0.637. The values for the composite z-score (in the assay on Sam68 (KHDRBS1); in assay [7]; in assay [8]) were 1.3, 0.253 and 1.19, respectively. The composite Z-score in assay [1] is -0.058 (inactive).
On to `COC(=O)[C@@]1(Cc2ccc(F)cc2)[C@H]2c3cc(C(=O)N4CCCC4)n(Cc4ccccn4)c3C[C@H]2CN1C(=O)c1ccccc1`, for which the composite z-score with Albumin (Bos taurus) came out at 0.0228; in assay [2], 0.547; in [3] it was 0.417; in assay [4], 0.482; in assay [5], 2.95; in assay [6], 0.382. In addition, the results for the composite z-score (in the assay with Sam68 (KHDRBS1); in assay [7]; in assay [8]) were 1.17, -0.22 and 0.627, respectively. The composite Z-score in [1] was -0.104 (inactive).
Consider `CC(C)=CCCC(C)=CC(O)C1C=CC2C(=O)NC(=O)C2N1Nc1ccc(Cl)cc1Cl` (stereo not given), for which the composite z-score is 0.909 with Albumin (Bos taurus); 0.0952 in assay [2]; -0.0464 in assay [3]; 0.596 in [4]; 1.49 in assay [5]; 1.36 in [6]. In addition, the composite z-score was 0.623 with Sam68 (KHDRBS1), 0.307 in assay [7] and 0.623 in [8]. The composite Z-score in assay [1] is -0.0883 (inactive).
Turning to `C=CCOC(=O)[C@@H]1[C@H]2C(=O)O[C@H](c3ccccc3)[C@H](c3ccccc3)N2[C@H](c2ccc(OCCOC(=O)[C@H]3C[C@H]4C(=O)N[C@@H](CCCCN(C)C)C(=O)N4[C@H]3c3ccc(O)cc3)cc2)[C@@]12C(=O)Nc1ccc(I)cc12`, the composite z-score was -0.839 with Albumin (Bos taurus); 0.0006 in assay [2]; -0.0698 in [3]; 0.426 in assay [4]; 1.95 in [5]; 0.148 in assay [6]. Moreover, the composite z-score in the assay on Sam68 (KHDRBS1) amounted to 1.29; in assay [7], 1.1; in [8], 1.15. Besides, the composite Z-score in assay [1] is 0.929 (inactive).
For the compound `COC(=O)C1(Cc2ccccc2)C=C2C(=C(C)C(=O)C2C)CN1` (stereo not given), the composite z-score with Albumin (Bos taurus) was -0.0396; in [2], 0.0203; in assay [3], 0.197; in assay [4], 0.742; in assay [5], 2.62; in assay [6] it was 0.578. Besides, the composite z-score in the assay with Sam68 (KHDRBS1) was -0.674; in assay [7] it was 0.46; in [8], -0.634. The composite Z-score in assay [1] is 0.877 (inactive).
In the case of `CN(C)C(=O)[C@@]1(Cc2ccccc2CN=[N+]=[N-])COC(c2ccc(OCCCO)cc2)=N1`, the composite z-score in the assay with Albumin (Bos taurus) is 0.819; in [2], -0.0048; in assay [3], -0.156; in assay [4], 0.572; in assay [5], 1.78; in assay [6], -0.0884. In addition, the figures for the composite z-score (in the assay with Sam68 (KHDRBS1); in assay [7]; in assay [8]) were 0.0673, -0.781 and 1.04, respectively. For the same compound, the composite Z-score in assay [1] was -0.0705 (inactive).
With `CC(C)=CCCC(C)=CC(O)C1C=CC2C(=O)NC(=O)C2N1Nc1ccccn1` (stereo not given), the composite z-score in the assay with Albumin (Bos taurus) amounted to 0.408; in assay [2] it was 0.254; in assay [3], 0.0047; in [4], 0.725; in assay [5] it was 0.39; in assay [6], 0.969. Moreover, the composite z-score in the assay on Sam68 (KHDRBS1) is 1.25; in assay [7], 1.43; in [8], 0.932. Also, the composite Z-score in assay [1] is 0.992 (inactive).
Consider `C=C(CCCC)/C(=C/C[C@@H](OC(C)=O)c1ccc(CO)o1)c1cnc2ccccc2c1`, for which the composite z-score was 0.333 with Albumin (Bos taurus); 0.185 in assay [2]; -0.0684 in assay [3]; 0.476 in [4]; 1.45 in assay [5]; 1.17 in assay [6]. Besides, the results for the composite z-score (in the assay with Sam68 (KHDRBS1); in assay [7]; in assay [8]) were 1.3, 1.03 and 0.875, respectively. Also, in assay [1], the composite Z-score was -0.117 (inactive).
